{"source": "ChEMBL document CHEMBL4888484", "about": "“Replenishing the malaria drug discovery pipeline: Screening and hit evaluation of the MMV Hit Generation Library 1 (HGL1) against asexual blood stage Plasmodium falciparum ,using a nano luciferase reporter read-out” (2022)", "note": "About 410 (8.5%) of roughly 4,800 compounds showed an effect of 50% or more. The full list was thinned out, with strong results kept by preference."}
{"tested_on": "Plasmodium falciparum", "assay": "Confirmatory screen in NF54 pLDH assay, in single point, at 2uM, 72h", "format": "functional, Erythrocyte", "settings": "timepoint 72 hour", "units": {"% Inhibition": "%"}}
{"smiles": "O=C(Nc1[nH]c(=O)ncc1F)c1cc(F)c(F)cc1Br", "% Inhibition": 86}
{"smiles": "CCCc1nnc(N(Cn2nnc3ccccc32)C(=O)CN2CCOCC2)s1", "% Inhibition": 2}
{"smiles": "Cn1c(-c2ccc(Cl)c(Cl)c2)c[n+](CC(=O)c2ccc(F)cc2)c1N", "% Inhibition": -12}
{"smiles": "COc1ccc(C2=NC3=S(N2c2ccccc2)N(C(C)=O)C(C(Cl)(Cl)Cl)N3c2ccccc2)cc1", "note": "(stereo unspecified)", "% Inhibition": 13}
{"smiles": "Cc1ccc(CCNC(=O)c2ccc(-c3nc(CS(=O)(=O)c4ccc(C)cc4)c(C)o3)cc2)cc1", "% Inhibition": -23}
{"smiles": "O=C1[C@@H]2C[C@@H](CN2C(=O)c2cncnc2)Oc2ccccc2N1Cc1cccnc1", "% Inhibition": 6}
{"smiles": "COC1CCCCC1NC(=O)c1ccc(-c2noc(C(F)(F)F)n2)cc1", "note": "(stereo unspecified)", "% Inhibition": 8}
{"smiles": "CC(C)(C)c1ccc(C(=O)N[C@H]2CCCC[C@@H]2NC(=O)c2ccc(C(C)(C)C)cc2)cc1", "% Inhibition": 2}
{"smiles": "Oc1ccccc1CCN[C@H]1CCc2ccc(F)cc21", "% Inhibition": 95}
{"smiles": "Cc1ccc(S(=O)(=O)Cc2nc(-c3ccc(C(=O)Nc4ccc(C)cc4Cl)cc3)oc2C)cc1", "% Inhibition": 14}
{"smiles": "Cc1cccc2sc(N3CCC[C@H](CNS(N)(=O)=O)C3)nc12", "% Inhibition": 9}
{"smiles": "Cn1cc(-c2ccc(Cl)cc2)c2ncn(CC(=O)Nc3cccc(Cl)c3)c(=O)c21", "% Inhibition": -1}
{"smiles": "COC(=O)c1cc(S(=O)(=O)NCCc2csc(C)n2)cc(F)c1F", "% Inhibition": -8}
{"smiles": "CC(C)c1ccc(NC(=O)CCC(=O)N2CCc3ccccc3C2)cc1", "% Inhibition": 9}
{"smiles": "CNC(=NCC(C)(C)c1ccc(OC)cc1)NC", "% Inhibition": 7}
{"smiles": "CC1CC(c2ccccc2)CCN1C(=O)c1cc(C2CC2)on1", "note": "(stereo unspecified)", "% Inhibition": 6}
{"smiles": "O=C(NCCCN1CCOCC1)C1C2CCCC21", "note": "(stereo unspecified)", "% Inhibition": 8}
{"smiles": "Cc1ccc(-c2nc3ncccn3c2Nc2ccc3c(c2)OCCO3)o1", "% Inhibition": -4}
{"smiles": "Oc1ccccc1-c1cnc(C(F)(F)F)s1", "% Inhibition": 90}
{"smiles": "COc1ccc2nc(N3CN(Cc4ccccc4)CN(c4nc5ccc(OC)cc5s4)C3)sc2c1", "% Inhibition": 1}
{"smiles": "Cc1cccc(-c2nc(C[N+]3(Cc4nc(-c5cccc(C)c5)oc4C)CCCC3)c(C)o2)c1", "% Inhibition": 55}
{"smiles": "CCc1nc2c(C(=O)N3CCOc4c(C)cc(C)cc43)ccnc2[nH]1", "% Inhibition": 60}
{"smiles": "Cc1ccc(NC(=O)Cn2c(=O)n(Cc3ccco3)c(=O)c3ccccc32)c(C)c1", "% Inhibition": -13}
{"smiles": "CC(C)N(CC(=O)Nc1nccs1)Cc1ccccn1", "% Inhibition": 59}
{"smiles": "COc1ccc2[nH]c3c(c2c1)CCN(C(=O)c1ccc(C)c(C)c1)[C@@H]3c1ccccc1OC", "% Inhibition": 86}
{"smiles": "O=C(Nc1ccn(-c2ccccc2)n1)N1CC2CCC(O)CC2C1", "note": "(stereo unspecified)", "% Inhibition": -3}
{"smiles": "CC(Oc1ccc2c(c1)C(c1ccccc1)N(Cc1ccccc1F)CC2)C(=O)NC1CC1", "note": "(stereo unspecified)", "% Inhibition": 50}
{"smiles": "Cc1cc(Cl)ccc1S(=O)(=O)N1CCc2nnc([C@H]3CCN(C(C)C)C3)n2CC1", "% Inhibition": 10}
{"smiles": "CN(C)c1ccc(NN=C2N=NN=N2)cc1", "% Inhibition": 3}
{"smiles": "CC(C)Nc1nc2nonc2n2cnnc12", "% Inhibition": 90}
{"smiles": "Cc1cc(C)c(NC(=O)CN(C)C(=O)NCc2ccco2)c(C)c1", "% Inhibition": -8}
{"smiles": "CCn1ncc2ccc(N[C@@H](C)C3(O)CCOCC3)cc21", "% Inhibition": 12}
{"smiles": "c1ccc(-c2cccnc2NCc2cscn2)cc1", "% Inhibition": -3}
{"smiles": "C[C@H](NC(=O)c1ccco1)c1cc2c(cc1Br)OCCCO2", "% Inhibition": -9}
{"smiles": "COCc1c(C(=O)N2CCC[C@@H]2CCc2ncc(C)n2C(C)C)noc1C", "% Inhibition": 13}
{"smiles": "O=C(O)c1ccc(N(C(=O)c2ccc3c(c2)OCO3)C(=O)c2ccc3c(c2)OCO3)cc1O", "% Inhibition": 15}
{"smiles": "COc1ccccc1OCC(=O)Nc1ccccc1-n1cnnc1C", "% Inhibition": 12}
{"smiles": "c1coc(CNc2nc(Nc3cccc4ccccc34)nc3ccccc23)c1", "% Inhibition": 50}
{"smiles": "COc1ccccc1CN1COc2cc3c(cc2C1)OCO3", "% Inhibition": 52}
{"smiles": "CC1CCC(c2noc([C@H]3CCO[C@@H]3c3cncc(Br)c3)n2)CC1", "note": "(stereo partly specified)", "% Inhibition": 59}
{"smiles": "CCOc1ncc(Br)cc1C(=O)O", "% Inhibition": -19}
{"smiles": "CCC1CCCC(NS(=O)(=O)CCC(C)(C)C)C1", "note": "(stereo unspecified)", "% Inhibition": -12}
{"smiles": "CC(C)(C)NC(=O)CNC(=O)c1cccc(F)c1", "% Inhibition": -8}
{"smiles": "Cc1cc(C(=O)N[C@@H](C)c2nnc3n2CCCCC3)c(C)s1", "% Inhibition": 3}
{"smiles": "COc1cccc(-c2cc3c(N4CCN(c5ccccn5)CC4)nccn3n2)c1", "% Inhibition": 4}
{"smiles": "Cc1ccc(-n2c(=O)c3sccc3n(CC(=O)NCc3ccc(F)cc3F)c2=O)cc1C", "% Inhibition": -20}
{"smiles": "CCN1C(=O)CCN(C(=O)c2ccnn2C)CC12CCOCC2", "% Inhibition": 3}
{"smiles": "COc1ccc2cc3n(c2c1)C[C@](C(=O)NC1CCCCCC1)(c1ccccc1)N(Cc1ccccc1F)C3=O", "% Inhibition": -26}
{"smiles": "CC[N+](C)(CC)CCOc1cc(C)c2ccccc2n1", "% Inhibition": 40}
{"smiles": "Cn1cc(-c2ccc(F)cc2)c2nc[nH]c(=O)c21", "% Inhibition": 10}
{"smiles": "N#CC1(O)C(C2COC3(CCCCC3)O2)OC2OC3(CCCCC3)OC21", "note": "(stereo unspecified)", "% Inhibition": 10}
{"smiles": "Cc1ccccc1-c1cc2c(N3CCN(C4CCCCC4)CC3)nccn2n1", "% Inhibition": 4}
{"smiles": "N#Cc1c(NC(=O)Nc2cn3ccccc3c2C#N)cn2ccccc12", "% Inhibition": 35}
{"smiles": "C[C@H](Nc1nc(N2CCCCC2)nc2ccccc12)c1ccccc1", "% Inhibition": -6}
{"smiles": "Cc1cc(C)n(S(=O)(=O)c2ccc3c(c2)OCCO3)n1", "% Inhibition": 7}
{"smiles": "O=C(N[C@@H](N1CCCCCC1)C(Cl)(Cl)Cl)c1cccc(Cl)c1", "% Inhibition": -20}
{"smiles": "CCC(=O)Nc1ccc(Oc2c(C)c(C(=O)O)nn2-c2ccccc2CC)c(S(=O)(=O)NCC(C)C)c1", "% Inhibition": 9}
{"smiles": "COC(C)(C)c1nc(Cn2cnc3ccccc32)no1", "% Inhibition": 6}
{"smiles": "COc1ccc(C(=O)C[n+]2cc(-c3ccc(OC)cc3)n3c2CCCC3)cc1", "% Inhibition": 65}
{"smiles": "CC(C)[C@@H]1CCc2ccccc2N1Cc1nc(N)nc(N(C)C)n1", "% Inhibition": 6}
{"smiles": "CC(CNc1ccccn1)N1CCOCC1C", "note": "(stereo unspecified)", "% Inhibition": 0}
{"smiles": "CC[C@H]1C[C@@H]1CNC(=O)c1cccc(NC(=O)c2ccco2)c1", "% Inhibition": -2}
{"smiles": "Cc1nc(C(=O)Nc2[nH]c(=O)ncc2F)c(-c2ccccc2)o1", "% Inhibition": 70}
{"smiles": "CC1CCCN(c2nc(O)c3c(n2)NC(=O)CC3c2cccc(C(F)(F)F)c2)C1", "note": "(stereo unspecified)", "% Inhibition": 9}
{"smiles": "CCN(C[C@H](C)C#N)C(=O)C(=O)Nc1ccc(F)cc1Cl", "% Inhibition": 13}
{"smiles": "C[C@H](Nc1ccc(N2CCOCC2)nc1)c1cccc(CO)c1", "% Inhibition": 11}
{"smiles": "Cc1nn(-c2nc3ccccc3[nH]2)c(O)c1CCC(C)C", "% Inhibition": 68}
{"smiles": "COc1cccc(S(=O)(=O)N2CCC(OCCOCc3ccccc3)CC2)c1", "% Inhibition": 10}
{"smiles": "Cc1cc(C(=O)N[C@@H](C)C(=O)N2CCCCC2)c2nc3n(c2n1)CCCCC3", "% Inhibition": 8}
{"smiles": "O=C1C[C@@H](C(=O)N2CCC3(CCCCC3)C2)CCN1", "% Inhibition": 10}
{"smiles": "CN(CCN)c1ccc(Br)cc1C#N", "% Inhibition": 9}
{"smiles": "CCCN1CCN(S(=O)(=O)c2cccc3nonc23)CC1", "% Inhibition": 11}
{"smiles": "CC(=O)c1ccc(N2CCN(C(=O)c3nn[nH]c3Nc3ccc(C)c(C)c3)CC2)cc1", "% Inhibition": 8}
{"smiles": "CCOc1nc(C)nc2cc(-c3ccccc3)n(Cc3ccccc3)c12", "% Inhibition": 13}
{"smiles": "CCn1c(=O)c(N2CCC[C@H](C(=O)NCc3ccccc3OC)C2)nc2cccnc21", "% Inhibition": -3}
{"smiles": "CC[C@H]1CN2C=NC(N3CCN(C(=O)Nc4cc(F)cc(F)c4)CC3)=CC2=N1", "% Inhibition": 46}
{"smiles": "CCc1nn(C)cc1CN(Cc1cccc(O)c1)C1CCC(O)CC1", "note": "(stereo unspecified)", "% Inhibition": -8}
{"smiles": "c1ccc(CC2CCN(c3[nH]cnc4ncnc3-4)CC2)cc1", "% Inhibition": 11}
{"smiles": "Cc1cc(NC(=O)Cn2c(=O)n(CCc3ccccc3)c(=O)c3ccccc32)no1", "% Inhibition": 13}
{"smiles": "COc1ccc(C(=O)N2CC[C@H](c3nc(C4CCOCC4)no3)C2)cc1OC", "% Inhibition": 11}
{"smiles": "CCc1cccc(NC(=O)C2CCN(c3c(C)n(-c4ccccc4)c(=O)n(CC(C)C)c3=O)CC2)c1", "% Inhibition": 5}
{"smiles": "COc1ccc(CNC(=O)c2ccc(N3C(=O)[C@@H]4Cc5c([nH]c6ccccc56)C(c5cccc(OC)c5)N4C3=O)cc2)cc1", "note": "(stereo partly specified)", "% Inhibition": 32}
{"smiles": "Cc1cc(OC[C@@H](O)CNC(C)(C)CC(C)(C)C)cc(C)c1Cl", "% Inhibition": 57}
{"smiles": "C[C@@H](CN)N(C)c1ccnc2cc(Br)cnc12", "% Inhibition": 96}
{"smiles": "Cc1nc(NC(=O)c2ccn(COc3ccc(F)c(Cl)c3)n2)sc1C", "% Inhibition": -8}
{"smiles": "Cc1onc(N)c1S(=O)(=O)Nc1ccncc1", "% Inhibition": -2}
{"smiles": "CC(C)NC(=O)N(C)Cc1ccc(F)cc1", "% Inhibition": 8}
{"smiles": "COc1ccc(-n2ncc(Oc3cccc(C)c3)c(Nc3cccc(C(=O)NCc4ccc(F)cc4)c3)c2=O)cc1", "% Inhibition": 30}
{"smiles": "O=C(Nc1ccc2c(c1)OCCCO2)c1ccsc1", "% Inhibition": 5}
{"smiles": "Cc1ccnc(CNC(=O)N[C@H]2CCc3ccc(F)cc32)c1", "% Inhibition": -12}
{"smiles": "O=C(N[C@H](c1ccccc1)C1CC1)C(c1ccccc1)c1ccccc1", "% Inhibition": 11}
{"smiles": "CCN(CC)c1ccc(NS(=O)(=O)c2cc(S(=O)(=O)c3ccc(Cl)c(S(=O)(=O)Nc4ccc(N(CC)CC)cc4)c3)ccc2Cl)cc1", "% Inhibition": 5}
{"smiles": "Cc1nc2ccc(Cl)cc2c(-c2ccccc2)c1C1=NN(S(C)(=O)=O)[C@H](c2ccccc2Cl)C1", "% Inhibition": -14}
{"smiles": "Cc1ocnc1C(=O)N[C@H]1CCN(c2ccc(Cl)c(F)c2)C1=O", "% Inhibition": 7}
{"smiles": "Nc1nc(N2CCN(c3ccc(F)c(Cl)c3)CC2)cc([C@H]2C[C@@H](N)C2)n1", "% Inhibition": 34}
{"smiles": "CNc1nccc(OCc2ccccc2)n1", "% Inhibition": 9}
{"smiles": "Cc1ccc(O)c(CNc2ccc3c(c2)OCC3(C)C)n1", "% Inhibition": -19}
{"smiles": "CC(C)NC(=O)N1C[C@H]2CCCC(=O)N(Cc3cccc(F)c3)[C@H]2C1", "% Inhibition": 8}
{"smiles": "CCOc1ccc(C2c3[nH]c4ccccc4c3C[C@H]3C(=O)N(C4CCN(Cc5ccccc5)CC4)CC(=O)N23)cc1OC", "note": "(stereo partly specified)", "% Inhibition": 79}
{"smiles": "Cc1cccc(NC(=O)c2cc(Cl)c[nH]2)n1", "% Inhibition": 6}
{"smiles": "COc1ccc(-n2nc(C)c3c2NC(=O)C[C@@H]3c2ccccc2OCC(C)C)nn1", "% Inhibition": -1}
